Measured values published in PubChem BioAssay.
Active and inactive are the calls of the source.

Assay: JC-1 mitochondrial signal, unstimulated adipocytes – cell-based, JC-1 fluorescence, 3T3-L1 adipocytes, 24 h, 100 nL compound, profiling panel (AID 1168); further: test concentration not given here
Conditions: JC-1 mitochondrial fluorescence, higher = more signal, called active from +8 up or from −8 down

z-score, inactive:
COC(=O)[C@@]1(Cc2ccc(OC)cc2)[C@H]2c3cc(C(=O)N4CCCC4)n(CCc4ccccn4)c3C[C@H]2CN1C(=O)c1ccccc1 -1.59
CC(=O)N1Cc2ccccc2C[C@@]2(N=C(c3ccc(OCCCO)cc3)O[C@H]2c2ccccc2)C1=O 0.234
CC(C)NC(=O)[C@@]1(c2ccc([N+](=O)[O-])cc2)CC(=O)N(C(C)C)[C@@H]1c1ccc(CO)cc1 0.481
CC(C)C(O)C1C=CC2C(=O)N(C)C(=O)C2N1N1CCCCC1 (stereo not drawn) -0.307
CCCC[C@@H]1C[C@H]1[C@@H](NC(=O)c1ccccc1)c1ccccc1 -1.07
CCN(CC)c1ccc(N2CC=CC34O[C@@H]5/C=C\CCCOC(=O)C5[C@H]3C(=O)N(CCCO)[C@@H]4C2=O)cc1 (stereo partly drawn) -0.546
COc1ccc(C(O)C2C=CC3C(=O)N(c4ccccc4)C(=O)C3N2Nc2ccccc2)c2ccccc12 (stereo not drawn) -0.849
O=[N+]([O-])c1ccc(C[n+]2ccc(CCCO)cc2)o1 -0.266
C[N+](C)(C)CCCCNC(=O)[C@H]1C[C@H]2C(=O)N3CCC[C@H]3C(=O)N2[C@H]1c1ccc(O)cc1 -1.5
COCCOC(=O)N1C(=O)[C@@]2(c3ccccc31)[C@H](C(=O)N1CCCCCCC1)[C@H]1C(=O)O[C@H](c3ccccc3)[C@H](c3ccccc3)N1[C@@H]2c1ccccc1OCCO -0.226
C=CCC(OC(C)=O)[C@@H]1[C@@H](N(Cc2ccc(-c3ccccc3)cc2)C(=O)c2ccc(C)cc2)c2cc(OCCCO)ccc2N1C(=O)Cc1ccc(OC)cc1 (stereo partly drawn) -0.172
COC(=O)[C@@]1(Cc2ccc(OC)cc2)[C@H]2c3cc(C(=O)N4CCCC4)n(C[C@H](O)CO)c3C[C@H]2CN1C(=O)c1ccccc1 0.585
O=C1O[C@H](c2ccccc2)[C@H](c2ccccc2)N2[C@H]1[C@@H](C(=O)NC[C@H](O)c1ccccc1)[C@]1(C(=O)Nc3ccc(C#CC4=CCCCC4)cc31)[C@H]2c1ccc(O)cc1 -0.683
COc1ccc([Si](C)(C)[C@@H]2[C@@H](CCO)O[C@]3(C(=O)N(Cc4ccccc4)c4ccc(N(C=O)c5ccccc5)cc43)[C@H]2C)cc1 -0.435
COc1cc(NN2C(C(O)c3ccccc3)C=CC3C(=O)N(c4ccccc4)C(=O)C32)cc(OC)c1OC (stereo not drawn) -1.72
CN(C)CCCCNC(=O)[C@@H]1C[C@@H]2C(=O)N[C@@H](CCCCN)C(=O)N2[C@@H]1c1cccc(OCCO)c1 -0.0937
COc1c(C)cc(-c2cc3c(c(-c4ccccc4)n2)[Si](C(C)C)(C(C)C)O[C@H]3c2ccccc2)cc1C -1
[N-]=[N+]=NCc1ccccc1C[C@]1(C(=O)NCc2ccccc2)COC(c2ccc(OCCCO)cc2)=N1 0.768
C=CCOC(=O)[C@@H]1[C@H]2C(=O)O[C@H](c3ccccc3)[C@H](c3ccccc3)N2[C@H](c2ccc(OCCOC(=O)[C@H]3C[C@H]4C(=O)N[C@@H](CCCC[N+](C)(C)C)C(=O)N4[C@H]3c3cccc(OCCO)c3)cc2)[C@@]12C(=O)Nc1ccc(I)cc12 1.07
O=C1OCC=C[C@H]2OC34C=CCN(c5ccc(Cl)cc5)C(=O)[C@H]3N(CCCO)C(=O)[C@@H]4[C@@H]12 (stereo partly drawn) 0.978
O=c1cccc(-c2ccccc2)o1 0.221
C=C(COC)C(=O)CC[C@H](OC(=O)c1cccnc1)c1ccccc1OCCO 0.0833
CCCCCN1CC=CC23O[C@@H]4C=CCCOC(=O)C4[C@H]2C(=O)N(CCCO)[C@@H]3C1=O (stereo partly drawn) -0.361
CCN(CC)c1ccc(N2CC=CC34O[C@@H]5C=CCOC(=O)[C@@H]5[C@H]3C(=O)N(CCCCCO)[C@@H]4C2=O)cc1 (stereo partly drawn) 0.876
C#C[C@H]1Oc2ccccc2S(=O)(=O)N2CCC[C@@H]12 -0.275
O=C1C2C=CC(C(O)c3ccc(B(O)O)cc3)N(Nc3ccc([N+](=O)[O-])cc3)C2C(=O)N1c1ccccc1 (stereo not drawn) 3.71
O=C1OCCC/C=C\[C@H]2OC34C=CCN(CCN5CCOCC5)C(=O)[C@H]3N(CCO)C(=O)[C@@H]4C12 (stereo partly drawn) -1.21
CC(=O)n1cc(C(O)C2C=CC3C(=O)N(c4ccccc4)C(=O)C3N2Nc2ccc(C#N)cc2)c2ccccc21 (stereo not drawn) -0.855
